# The list is not random: actives were taken first. Their share in the collection is about 2.4%.
# WRN helicase inh: WRN helicase (human) inhibition; WRN helicase unwinding, fluorescent forked duplex, kinetic; Potency, µM (top dose mostly 114 µM), for inactives: top-dose activity change, negative = inhibition, actives largely listed as inhibitors; hit rate 0.46% among 360,000; further: on the % scale 0 is the no-effect control and ±100 the full control effect; nearly all actives have a fitted effect of over 55% in size
#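 Kinetic red-fluorescence monitoring (525/598 nm) tracks WRN helicase activity after 100 nM fluorophore-quencher forked duplex and 2 mM ATP are added to 20 nM enzyme pretreated 15 min at room temperature with compound.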
# Pol beta inh: blocks human DNA polymerase beta activity; Pol beta primer extension/strand displacement, fluorescence kinetic; Potency, µM (doses to about 114 µM), for inactives: at the top dose activity change, negative = inhibition, usual class: inhibitors; hit rate 1.3% among 340,000; AID 485314; P06746; further: on the % scale 0 is the no-effect control and ±100 the full control effect
#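 Pol beta (10 nM) and compounds were preincubated 15 min at room temperature, then 50 nM substrate (final) started primer extension/strand displacement. Reads were taken at 0 and 10 min; concentration-response data were fitted to a four-parameter Hill equation.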
# POLI inh: DNA polymerase iota (human) inhibition | Q9UNA4 | Pol iota fluorescent replication assay, 10 min | Potency, µM (doses to about 115 µM), for inactives: at the top dose activity, negative = inhibition, hits mostly inhibitors | hit rate 1% among 390,000 | AID 588590
#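 Fluorescent replication assay read twice, at 0 min and 10 min after adding 50 nM (final) substrate. Enzyme (10 nM) and compounds were first incubated 15 min at room temperature; enzyme-free buffer wells were negative controls.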
# FEN1 inhibitor: blocks human flap endonuclease 1; P39748; Recombinant FEN1 flap cleavage, fluorescence, 15 min; Potency, µM (doses to about 114 µM), for the others: at the top dose activity change, negative = inhibition, actives largely listed as inhibitors; hit rate 0.35% among 390,000; AID 588795; further: on the % scale 0 is the no-effect control and ±100 the full control effect; nearly all actives have a fitted effect of over 65% in size
#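 FEN1 at 10 nM, compound pretreatment for 15 min (room temperature), 50 nM final substrate to initiate; endpoint reads at 0 and 15 min; DMSO-only plates used as vehicle background.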
# Pol kappa inh-1: blocks human DNA polymerase kappa activity; purified Pol kappa, fluorescent DNA synthesis assay, 10 min; Potency, µM (top dose mostly 107 µM), for inactives: top-dose activity, negative = inhibition, actives largely listed as inhibitors; hit rate 0.53% among 400,000; further: on the % scale 0 is the no-effect control and ±100 the full control effect
#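 50 nM final substrate added after 15 min RT preincubation of 10 nM Pol kappa with compound; fluorescence read at 0 and 10 min.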
# Pol eta inh-1: inhibitors of human DNA polymerase eta | recombinant Pol eta, fluorescent DNA replication assay | Potency, µM (doses to about 114 µM), for the others: at the highest dose activity change, negative = inhibition, most hits filed as inhibitors | hit rate 1.2% among 390,000 | AID 588591; further: on the % scale 0 is the no-effect control and ±100 the full control effect
#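 Pol eta at 10 nM preincubated with compounds 15 min at room temperature; reaction started with fluorescent substrate (50 nM final) and read kinetically at 0 and 10 min.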
# TbPGK inh: validation of Trypanosoma brucei phosphoglycerate kinase inhibitors. shares compounds with Pol kappa inh-1. TbPGK coupled GAPDH assay, Kinase-Glo luminescence. Potency, µM (top dose mostly 57.5 µM), for inactives: top-dose activity change, negative = inhibition, usual class: inhibitors. hit rate 79% among 500; further: on the % scale 0 is the no-effect control and ±100 the full control effect; nearly all actives have a fitted effect of over 65% in size
# Pol iota confirm: Inhibitors of human DNA polymerase iota, confirmation | shares compounds with Pol kappa inh-1 | Pol iota primer extension, TAMRA/BHQ fluorescence | Potency, µM, hits mostly inhibitors | hit rate 77% among 1,500
# Pol kappa inh-2: Pol kappa (human) inhibition, cherry-pick confirmation; shares compounds with Pol eta inh-1; purified Pol-kappa, fluorescent strand-displacement substrate; Potency, µM, most hits filed as inhibitors; hit rate 76% among 920; AID 720501
# Pol eta inh-2: confirmation of human DNA polymerase eta inhibitors. shares compounds with Pol eta inh-1. Pol eta primer extension, TAMRA/BHQ fluorescence, 10 min. Potency, µM, hits mostly inhibitors. hit rate 64% among 2,600
# The depositor's hits bear a star; ? = inconclusive; / = no result given; [ ] = dose if it differs, or a comment. The call rests on the fitted dose curve; in most records, active means well fitted curve in the direction sought with a large enough effect; inconclusive means small, poorly fitted or top-dose-only effect, or another doubt; inactive means no such curve, though single readings can be large; an effect the other way counts as inactive or inconclusive. Potency means the concentration at half of the fitted maximal effect.
SMILES,WRN helicase inh,Pol beta inh,POLI inh,FEN1 inhibitor,Pol kappa inh-1,Pol eta inh-1,Pol iota confirm,Pol eta inh-2,others
Cc1ccc2c(c1)c(=O)c1c3n2CCN(C(=O)CCl)C3CC1 (stereo unspecified),?,16µM*,?,?,-41%,6.3µM*,60*,60*,
CCN(CC)c1ccc(C(=O)NNC(=O)CCNC(=O)c2ccccc2)cc1,3%,/,11%,-2%,-2%,-11%,/,/,
Cc1cc(C(=O)Nc2cccc([N+](=O)[O-])c2C)cs1,-4%,7%,-11%,21%,-1%,4%,/,/,
Cc1oc(C)c2c(=O)ccc3c(c12)OC(N)=C(C#N)C3c1ccccc1 (stereo unspecified),?,?,?,-5%,-27%,?,/,/,
COc1ccc(C2C(C(=O)Nc3ccccc3)=C(C)Nc3nc(-c4ccccc4Cl)nn32)cc1OC (stereo unspecified),/,5%,11%,8%,0%,-19%,/,/,
COc1ccccc1NS(=O)(=O)c1cc(NC(=O)c2ccc3c(c2)OCCO3)ccc1C,-27%,28%,?,9%,0%,-25%,/,/,TbPGK inh=2%
Cc1ccc(CNc2ccc(O)cc2)cc1,?,?,3.5µM*,?,?,28µM*,?,?,
COc1cc(/C=C2\C(=O)NN(c3ccccc3)C2=O)cc([N+](=O)[O-])c1O,?,13µM*,13µM*,?,?,13µM*,38*,27*,
CCCCCNC(=O)c1ccc2c(=O)n(CCOC)c(=O)[nH]c2c1,8%,-1%,20%,5%,-3%,-17%,/,/,
N#CC(C#N)=Cc1cccn1-c1ccc(C(=O)O)cc1,56µM*,5µM*,18µM*,-17%,40µM*,10µM*,19*,27*,Pol kappa inh-2=17*
COC(=O)c1ccc(OC(=O)c2cccnc2SC)cc1,13%[57.1 µM],15%,30%,14%,-5%,-4%,/,/,
CCOC(=O)Nc1sc(C)nc1-c1ccccc1,-13%,4%,5%,-1%,-17%,-6%,/,/,
N=C1/C(=C/c2ccco2)C(=O)N=C2SC(CC(=O)N3CCCC3)=NN12,50µM*,?,16µM*,-34%,?,14µM*,38*,24*,
COc1cc(OC)cc(-n2c(=O)c3ccccc3n(CC(=O)NCCc3ccc(OC)c(OC)c3)c2=O)c1,/,-7%,6%,-2%,-3%,-11%,/,/,
C=C(C)C(=O)Nc1cccc(C2=NOC3(C2)C[C@@H](C(N)=O)N(C(=O)c2cc([N+](=O)[O-])cc([N+](=O)[O-])c2)C3)c1 (stereo partly specified),-21%,14µM*,?,13%,?,20µM*,/,/,TbPGK inh=?
